# According to PubChem BioAssay (EPA / NIEHS):
# “And” between values parts separate entries of the source, which are not always exact repeats. Identical values can stand only once. The source made the active and inactive calls. Rule for the calls: active = hit-call score of the fitted dose curve at least 0.9, where 1 is the maximum; inactive = score below 0.9.
# Read-out: not listed separately
# Experiment: BSK_MyoF_SRB: Viability Assessment in the BioMAP Diversity Plus: MyoF Assay (AID 2284267);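 note: total protein by SRB absorbance in parallel cultures as cytotoxicity measure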
# Settings: primary human lung fibroblasts
# Summary of the method: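 Read-out is SRB absorbance at 560 nm, reflecting total protein in parallel lung fibroblast cultures harvested 24 h after compound addition. Cells were TCA-fixed (10%) and stained with 0.1% SRB; activity is referenced to DMSO.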
SMILES,outcome,AC50
COc1cc(OC)nc(NC(=O)NS(=O)(=O)c2ncccc2C(=O)N(C)C)n1,inactive,
CC(=O)C(Cl)C(=O)N(C)C (stereo unspecified),inactive,
COP(=S)(OC)Oc1ccc(Sc2ccc(OP(=S)(OC)OC)cc2)cc1,inactive,
OCc1ccco1,inactive,
Oc1ccc(-c2ccccc2)cc1,inactive,
O=C(O)C(F)(F)C(F)(F)C(F)(F)C(F)(F)C(F)(F)C(F)(F)F,inactive,
CCOC(=O)/C=C(C)/C=C/C[C@@H](C)CCCC(C)C,,30.1 µM (active)
CCOP(=S)(OCC)SCCS(=O)(=O)CC,inactive,
Nc1ccc(-c2ccc(N)c(Cl)c2)cc1Cl,,24.9 µM (active)
CC(C)CCCCCCOC(=O)c1ccccc1C(=O)OCCCCCCC(C)C,inactive,
Nc1cccc2ccccc12,inactive,
NC(=S)Nc1ccccc1,inactive,
COC[C@H](C)N(C(=O)CCl)c1c(C)csc1C,inactive,
O=C(O)CCC(F)(C(F)(F)F)C(F)(F)F,inactive,

# Read-out: Matrix Metallopeptidase 1 (MMP1), MMP1 (gene 4312)
# Experiment: BSK_MyoF_MMP1: BioMAP Diversity Plus: MyoF Assay for Matrix Metallopeptidase 1 (MMP1) Biomarker Activity (AID 2284268)
# Settings: primary human lung fibroblasts
# Summary of the method: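 ELISA readout of MMP1 in primary human lung fibroblast cultures, 24 h post-dosing. Gain of signal versus DMSO vehicle control defines activity. Parallel SRB staining (0.1% after 10% TCA fixation, 560 nm) flags overt cytotoxicity.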
SMILES,outcome,AC50
O=S(=O)(c1ccc(Cl)cc1)c1ccc(Cl)cc1,inactive,
COC(=O)c1sccc1S(=O)(=O)NC(=O)Nc1nc(C)nc(OC)n1,inactive,
O=Cc1cccc(Oc2ccccc2)c1,inactive,
COP(=S)(OC)Oc1ccc(S(=O)(=O)N(C)C)cc1,inactive,
CC1(C)Cc2cccc(O)c2O1,inactive,
O=C(O)C(F)(F)C(F)(F)C(F)(F)C(F)(F)C(F)(F)C(F)(F)C(F)(F)C(F)(F)C(F)(F)C(F)(F)F,inactive,
ClC(Cl)=C(Cl)C(Cl)=C(Cl)Cl,inactive,
CCCCCCCCC(=O)NCc1ccc(O)c(OC)c1,inactive,
CCSC(C)CC1CC(=O)C(C(CC)=NOC/C=C/Cl)=C(O)C1 (stereo unspecified),inactive,
CCCCC(CC)CO[N+](=O)[O-] (stereo unspecified),,31.6 µM (active)
CCNc1nc(NC(C)(C)C)nc(SC)n1,,31.5 µM (active)
Nc1ncc([N+](=O)[O-])s1,inactive,
O=[N+]([O-])c1ccc2c3c(cccc13)CC2,,20 µM (active)
O=C(OC1CCCCC1)c1ccccc1C(=O)OC1CCCCC1,,5.69 µM (active)
CCOP(=S)(OCC)Oc1ccc(S(C)=O)cc1 (stereo unspecified),inactive,
CC(C)c1ccc(CO)cc1,inactive,
COP(=S)(OC)Oc1c(Cl)cc(C)cc1Cl,inactive,
ClC1=C(Cl)[C@]2(Cl)[C@H]3[C@H]([C@H]4C=C[C@H]3C4)[C@@]1(Cl)C2(Cl)Cl,,20 µM (active)

SMILES,outcome,AC50
C(=NC1CCCCC1)=NC1CCCCC1,,4.75 µM (active)
Oc1c(I)cc(I)cc1I,,5.11 µM (active)
BrCCBr,inactive,
COP(=S)(OC)Oc1cc(Cl)c(Cl)cc1Cl,,20 µM (active)
COc1cc(OC)nc(NC(=O)NS(=O)(=O)c2ncccc2C(=O)N(C)C)n1,inactive,
CC(=O)C(Cl)C(=O)N(C)C (stereo unspecified),inactive,
COP(=S)(OC)Oc1ccc(Sc2ccc(OP(=S)(OC)OC)cc2)cc1,,7.48 µM (active)
OCc1ccco1,inactive,
Oc1ccc(-c2ccccc2)cc1,inactive,
O=C(O)C(F)(F)C(F)(F)C(F)(F)C(F)(F)C(F)(F)C(F)(F)F,inactive,
CCOC(=O)/C=C(C)/C=C/C[C@@H](C)CCCC(C)C,,20 µM (active)
CCOP(=S)(OCC)SCCS(=O)(=O)CC,inactive,
Nc1ccc(-c2ccc(N)c(Cl)c2)cc1Cl,,7.38 µM (active)
CC(C)CCCCCCOC(=O)c1ccccc1C(=O)OCCCCCCC(C)C,inactive,
Nc1cccc2ccccc12,,20 µM (active)
NC(=S)Nc1ccccc1,inactive,
COC[C@H](C)N(C(=O)CCl)c1c(C)csc1C,inactive,
O=C(O)CCC(F)(C(F)(F)F)C(F)(F)F,inactive,

# Read-out: TIMP metallopeptidase inhibitor 1 (TIMP1), TIMP1 (gene 7076)
# Experiment: BSK_MyoF_TIMP1: BioMAP Diversity Plus: MyoF Assay for TIMP metallopeptidase inhibitor 1 (TIMP1) Biomarker Activity (AID 2284269)
# Settings: primary human lung fibroblasts
# Summary of the method: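 Fibroblasts from human lung are dosed with chemical, cultured 24 h, and assayed for TIMP-1 by ELISA. Increases over the DMSO baseline are scored, with SRB total-protein staining run in parallel for cytotoxicity.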
SMILES,outcome,AC50
O=S(=O)(c1ccc(Cl)cc1)c1ccc(Cl)cc1,inactive,
COC(=O)c1sccc1S(=O)(=O)NC(=O)Nc1nc(C)nc(OC)n1,inactive,
O=Cc1cccc(Oc2ccccc2)c1,inactive,
COP(=S)(OC)Oc1ccc(S(=O)(=O)N(C)C)cc1,inactive,
CC1(C)Cc2cccc(O)c2O1,inactive,
O=C(O)C(F)(F)C(F)(F)C(F)(F)C(F)(F)C(F)(F)C(F)(F)C(F)(F)C(F)(F)C(F)(F)C(F)(F)F,,4.33 µM (active) and 5.2 µM (active)
ClC(Cl)=C(Cl)C(Cl)=C(Cl)Cl,inactive,
CCCCCCCCC(=O)NCc1ccc(O)c(OC)c1,inactive,
CCSC(C)CC1CC(=O)C(C(CC)=NOC/C=C/Cl)=C(O)C1 (stereo unspecified),inactive,
CCCCC(CC)CO[N+](=O)[O-] (stereo unspecified),inactive,
CCNc1nc(NC(C)(C)C)nc(SC)n1,inactive,
Nc1ncc([N+](=O)[O-])s1,inactive,
O=[N+]([O-])c1ccc2c3c(cccc13)CC2,inactive,
O=C(OC1CCCCC1)c1ccccc1C(=O)OC1CCCCC1,,25.7 µM (active)
CCOP(=S)(OCC)Oc1ccc(S(C)=O)cc1 (stereo unspecified),inactive,
CC(C)c1ccc(CO)cc1,inactive,
COP(=S)(OC)Oc1c(Cl)cc(C)cc1Cl,inactive,
ClC1=C(Cl)[C@]2(Cl)[C@H]3[C@H]([C@H]4C=C[C@H]3C4)[C@@]1(Cl)C2(Cl)Cl,inactive,

SMILES,outcome,AC50
C(=NC1CCCCC1)=NC1CCCCC1,,6.97 µM (active)
Oc1c(I)cc(I)cc1I,inactive,
BrCCBr,inactive,
COP(=S)(OC)Oc1cc(Cl)c(Cl)cc1Cl,inactive,
COc1cc(OC)nc(NC(=O)NS(=O)(=O)c2ncccc2C(=O)N(C)C)n1,inactive,
CC(=O)C(Cl)C(=O)N(C)C (stereo unspecified),inactive,
COP(=S)(OC)Oc1ccc(Sc2ccc(OP(=S)(OC)OC)cc2)cc1,inactive,
OCc1ccco1,inactive,
Oc1ccc(-c2ccccc2)cc1,inactive,
O=C(O)C(F)(F)C(F)(F)C(F)(F)C(F)(F)C(F)(F)C(F)(F)F,inactive,
CCOC(=O)/C=C(C)/C=C/C[C@@H](C)CCCC(C)C,,29.8 µM (active)
CCOP(=S)(OCC)SCCS(=O)(=O)CC,inactive,
Nc1ccc(-c2ccc(N)c(Cl)c2)cc1Cl,inactive,
CC(C)CCCCCCOC(=O)c1ccccc1C(=O)OCCCCCCC(C)C,inactive,
Nc1cccc2ccccc12,inactive,
NC(=S)Nc1ccccc1,inactive,
COC[C@H](C)N(C(=O)CCl)c1c(C)csc1C,inactive,
O=C(O)CCC(F)(C(F)(F)F)C(F)(F)F,inactive,
